Compounds with a hit are over-represented: about 10% of the library has one in this group of screens.
G9a block = qHTS Assay for Inhibitors of Histone Lysine Methyltransferase G9a | Histone-lysine N-methyltransferase EHMT2 (Homo sapiens), Q96KQ7 | G9a H3K9 monomethylation, AlphaScreen, 2 h | Potency, µM (series often up to 102 µM), inactives show at the top dose activity, negative = inhibition, most hits filed as inhibitors | hit rate 8.8% among 350,000 | AID 504332, 2011; note: % is set by controls: 0 for no effect and ±100 for the full control effect; nearly all actives have a fitted effect of over 75% in size
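Quantitative HTS format: methyltransferase activity on a biotin-tagged H3K9 peptide is measured by AlphaScreen, using a rabbit anti-monomethyl-H3K9 antibody with streptavidin donor and anti-IgG acceptor beads. Final levels are 20 nM enzyme, 500 nM peptide, 20 uM SAM; 2 h RT.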
HP1b binding inh = HTS for Inhibitors of HP1-beta Chromodomain Interactions with Methylated Histone Tails. hit rate 0.56% among 390,000. AlphaScreen HP1-beta / biotin-H3K9me3 peptide binding. AID 540317, 2011. Chromobox protein homolog 1 (Homo sapiens), P83916. Potency, µM (series often up to 114 µM), without a hit: at the highest dose activity change, negative = inhibition, usual class: inhibitors; note: nearly all actives have a fitted effect of over 70% in size
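Compound inhibition of the preformed complex between 50 nM HP1-beta and 50 nM biotinylated H3K9me3 peptide was read by AlphaScreen. Buffer was PBS pH 7.4 with 0.01% Tween-20. Incubations ran 30 min at room temperature, with 10 ug/mL donor/acceptor beads.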
JMJD2A Tudor inh = qHTS Assay for Inhibitors of JMJD2A-Tudor Domain; Lysine-specific demethylase 4A (Homo sapiens), O75164; AlphaScreen JMJD2A-Tudor / H3K4me3 peptide binding; Potency, µM (highest dose often 114 µM), for the others: at the highest dose activity change, negative = inhibition, usual class: inhibitors; hit rate 4.4% among 390,000; note: % is set by controls: 0 for no effect and ±100 for the full control effect; nearly all actives have a fitted effect of over 50% in size
GLS inh = qHTS for Inhibitors of Glutaminase (GLS) | Glutaminase kidney isoform, mitochondrial (Homo sapiens), O94925 | GLS enzymatic activity, qHTS titration | AID 624170, 2012 | Potency, µM (doses to about 45.5 µM), for the others: at the highest dose activity change, negative = inhibition, hits mostly inhibitors | hit rate 0.21% among 410,000; note: % is set by controls: 0 for no effect and ±100 for the full control effect
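Read-out is an Amplex red fluorescence increase coupled through glutamate oxidase and HRP, measured before and after 30 min room-temperature incubation. hKGA is in 45 mM KH2PO4 (pH 8.2) with 0.02% Tween-20; glutamine added as 1mM solution.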
BAZ2B block = qHTS Assay for Inhibitors of BAZ2B; Bromodomain adjacent to zinc finger domain protein 2B (Homo sapiens), Q9UIF8; AlphaScreen BAZ2B-H3K14Ac peptide displacement; Potency, µM (highest dose often 114 µM), without a hit: at the top dose activity change, negative = inhibition, usual class: inhibitors; hit rate 4.4% among 360,000; AID 504333, 2011; note: % is set by controls: 0 for no effect and ±100 for the full control effect; nearly all actives have a fitted effect of over 60% in size
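Complex of BAZ2B and biotin-H3K14Ac (50 nM apiece) forms over 30 min at RT, then faces library compounds up to 110 uM for another 30 min; AlphaScreen beads added, 20 min dark incubation, luminescence read.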
* marks the source's active call; other numbers are inactive results; ? = inconclusive; · = no result given; [ ] = dose if it differs, or a comment. Calls come from the whole dose curve; as a rule, active = well fitted curve in the direction sought with a large enough effect; inconclusive = small, poorly fitted or top-dose-only effect, or another doubt; inactive = no such curve, though single readings can be large; an effect the other way counts as inactive or inconclusive. Potency is the fitted concentration of half-maximal effect.

SMILES	G9a block	HP1b binding inh	JMJD2A Tudor inh	GLS inh	BAZ2B block
CCOC(=O)c1c(N2C(=O)CC(Sc3ccccc3C(=O)O)C2=O)sc2c1CCCC2 (stereo unspecified)	·	7.7%	?	0.0%	50.1µM*
COc1ccc(N2CCN(C(=O)CSc3nc(C)cs3)CC2)cc1	44.7µM*	9.2%	-26.5%	3.8%	-7.4%
CCOC(=O)c1c(-c2ccccc2)oc2ccc(O)c(CN(C)C)c12	?	18.2%	-18.8%	18.5%	6.1%
Cc1cccc(C(=O)OCC(=O)N(CC(C)C)c2c(N)n(Cc3ccccc3)c(=O)[nH]c2=O)c1O	?	20.2%	-0.7%	4.5%	34.1%
Cc1c(C)n(CC(O)CN2CCOCC2)c2ccccc12 (stereo unspecified)	12.6µM*	70.8µM*	22.4µM*	-20.7%	·
CC(C)Sc1nc2c(c(=O)[nH]c(=O)n2C)n1Cc1ccc(Cl)cc1	?	?	31.6µM*	-2.8%	5.5%
Cc1cccc(CCNC(=O)CN(C)S(=O)(=O)c2cnc[nH]2)c1	13.7%[59 µM]	11.0%	-4.8%	6.3%	?
O=c1c2ccccc2n(CC(O)CN2CCOCC2)c2ccccc12 (stereo unspecified)	-10.1%[2.33 µM]	17.7%	7.8%	-3.1%	0.5%
CSc1ccc(CNc2ccc(C)c(C)c2)cc1	89.1µM*	?	39.8µM*	-6.4%	50.1µM*
CCOc1ccccc1NC1=C(OC)C(=O)C(Nc2ccccc2OCC)=C(OC)C1=O	·	8.91µM*	7.08µM*	11.4%	·
C=CCNC(=O)c1cccc2c1C(=O)c1ccc(N3CCOCC3)cc1S2(=O)=O	·	18.0%	-13.5%	-1.4%	·
Cc1ccc(CN(Cc2ccc(C)o2)C(=S)NCC(=O)O)cc1	?	7.9%	-13.8%	-14.0%	3.9%
Cc1ccc(S(=O)(=O)NN=C2C3CC4CC(C3)CC2C4)cc1[N+](=O)[O-]	22.4µM*	48.1%	-15.6%[57.1 µM]	5.9%	-4.0%
Cc1c(C)n2c(SCC(=O)N3CCCCCC3)nnc2[nH]c1=O	?	51.3%	-2.7%	-12.6%	5.9%
CCOC(=O)C1=C(C)NC(C)=C(C(=O)OC)[C@@H]1c1cccc([N+](=O)[O-])c1	0.9%[21.5 µM]	·	·	·	·
COc1ccc(OC)c(C(c2nnnn2C2CCCC2)N2CCN(c3ccccc3)CC2)c1 (stereo unspecified)	31.6µM*	-24.4%	56.2µM*	-1.8%	50.1µM*
Cc1cc(C)n2ncc(C(=O)Nc3ccc4c(c3)CCC4)c2n1	·	·	-8.5%	·	·
CC(=O)Nc1cccc(-c2cc(C)c3cc4c(cc3n2)OCO4)c1	50.1µM*	33.8%	-23.5%	9.5%	-32.8%
Cc1cc(-c2nnc(-c3ccccc3)c(-c3ccccc3)n2)c(C)o1	15.8µM*	-20.5%	?	12.4%	?
COc1cccc(N=CNc2cccc(OC)c2)c1	·	-19.7%	50.1µM*	-5.6%	·
Cc1ccc(N/C=C/C(=O)c2ccc(C)cc2)cc1	?	25.3%	-15.0%[57.1 µM]	0.5%	3.5%
CCCc1c(C(=O)Nc2cc(C(C)(C)C)on2)cnn1-c1ccccc1	-7.1%	44.4%	-8.0%	-7.4%	0.3%
COCCOCC(O)CN1CCN(c2ccc(C)cc2)CC1 (stereo unspecified)	4.47µM*	-37.8%	?	30.3%	·
Cc1cccc(N=CC=C2OC(C)(C)C(C)(C)O2)c1	?	30.6%	-13.9%	2.0%	-14.2%
COCCN1C(=O)Cc2c1nc(N)c1c(N)nc(N3CCN(c4ccc(F)cc4)CC3)c(C#N)c21	35.5µM*	5.3%	-31.5%	-17.8%	-33.8%
SMILES	G9a block	HP1b binding inh	JMJD2A Tudor inh	GLS inh	BAZ2B block
Cc1nn(CC(=O)NC(=O)c2ccccc2)c(C)c1[N+](=O)[O-]	-49.6%[59 µM]	19.2%	-6.1%	-0.8%	5.7%
Cc1cc(C(=O)CSc2nnnn2-c2ccccc2)c(C)n1CCc1ccccc1	3.7%	17.6%	-17.3%	10.2%	5.9%
O=C(CC1SC(=Nc2ccccc2)N(CCCO)C1=O)Nc1ccc(Cl)cc1 (stereo unspecified)	-18.5%[59 µM]	14.2%	-18.6%	7.9%	-1.1%
Cc1ccccc1-n1nnnc1SC(C)C(=O)Nc1ccc(N2CCN(C)CC2)cc1 (stereo unspecified)	-8.0%[12.7 µM]	-1.2%	?	35.0%	?
O=C(/C=C/c1ccc(OC(F)F)cc1)OCC(=O)N1CCc2ccccc21	44.7µM*	17.4%	-14.5%	0.6%	7.2%
O=C(N/N=C/C(Cl)=C/c1ccc([N+](=O)[O-])cc1)C(=O)Nc1ccccc1C(=O)O	35.5µM*	-21.3%	?	-2.3%	?
O=C(CSc1nc(=O)n2cc(Cl)ccc2n1)NCCc1ccccc1	5.2%[0.501 µM]	20.9%	-16.4%	-10.6%	-37.8%
CCCOP(=O)(c1ccc(N(C)C)cc1)C(O)c1ccc(N(C)C)cc1 (stereo unspecified)	0.708µM*	24.1%	8.91µM*	10.4%	-23.2%
CN(C)c1ccc(NC(=O)CCN2C(=O)c3cccc([N+](=O)[O-])c3C2=O)cc1	10µM*	29.2%	-17.1%	13.8%	-35.4%
Cc1ccc(-c2cc(C(=O)NCCCN3CCOCC3)c3ccccc3n2)cc1C	?	5.9%	-14.4%	-9.4%	-10.2%
CCOc1ccc(CN(CCc2ccc3c(c2)OCO3)Cc2cc(OC)c(OC)cc2OC)cc1	2.82µM*	11.2µM*	8.91µM*	0.2%	28.2µM*
CCOC(=O)c1c(C)oc2c1c(C(c1cccnc1)N1CCOCC1)c(O)c1ccccc12 (stereo unspecified)	3.98µM*	?	79.4µM*	18.1%	39.8µM*
CN=c1scc(-c2c[nH]c3ccccc23)n1C	39.8µM*	16.5%	-19.4%	-2.9%	-12.9%
Cc1ccc(CNC(=O)c2ccc3c(c2)N(Cc2cccc(Cl)c2)C(=O)CS3)cc1	1.4%[59 µM]	37.6%	-10.9%	13.5%	0.1%
CCN1CCN(c2ccc(S(=O)(=O)N3CCOCC3)cc2NC(=O)c2cc(Cl)nc3ccccc23)CC1	44.7µM*	13.4%	-6.9%	2.5%	4.1%
COc1ccccc1CN1CCCC(C(=O)N2CCCCC2)C1 (stereo unspecified)	17.8µM*	70.8µM*	1.78µM*	5.7%	44.7µM*
Cn1c(SCc2ccc(F)cc2)nnc1-c1ccccn1	-4.6%	29.8%	?	-2.6%	50.1µM*
CCc1ccc2ncc(C(=O)c3ccc(C)c(C)c3)c(N3CCC(C(N)=O)CC3)c2c1	-31.0%[59 µM]	9.7%	?	3.0%	-27.2%
COc1cc(CNn2cn[nH]c2=S)cc(Br)c1OCc1ccccc1F	10µM*	20.7%	?	-0.3%	?
CCc1ccc(N(CC)C(=O)Cc2c(C(=O)O)n(C)c3ccccc23)cc1	-6.9%	-11.1%	-16.7%	-4.7%	-11.9%
C=CCn1c(-c2ccc(OC)cc2)nc2ccccc21	-1.1%[12.7 µM]	33.8%	6.1%	0.7%	-12.6%

Source: PubChem BioAssay (National Center for Advancing Translational Sciences (NCATS))
